Cruzain noTriton: cruzain (T. cruzi) inhibition without detergent; purified cruzain, Z-FR-AMC fluorescence, no detergent; Potency, µM, without a hit: max response, negative = inhibition, usual class: inhibitors; P25779; actives 2.3% (n = 200,000);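 note: plate controls were enzyme without inhibitor for no effect and buffer without enzyme for full effect; nearly all actives have a fitted effect of over 40% in size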
Target sequence (P25779 123-467 limits assumed): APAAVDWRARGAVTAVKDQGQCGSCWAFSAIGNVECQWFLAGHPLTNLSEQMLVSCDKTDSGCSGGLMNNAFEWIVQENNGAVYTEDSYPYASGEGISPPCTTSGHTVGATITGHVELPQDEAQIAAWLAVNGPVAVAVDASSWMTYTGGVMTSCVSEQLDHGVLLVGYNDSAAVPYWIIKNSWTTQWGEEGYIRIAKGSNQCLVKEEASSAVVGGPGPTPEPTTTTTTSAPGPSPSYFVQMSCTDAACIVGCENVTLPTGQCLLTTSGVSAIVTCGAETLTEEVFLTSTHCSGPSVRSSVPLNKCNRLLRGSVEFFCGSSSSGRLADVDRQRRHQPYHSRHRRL
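Purified cruzain at 1.5 nM, pre-incubated 15 min with compound at room temperature in 100 mM sodium acetate pH 5.5, 5 mM DTT, 0.00005% Triton X-100. Reaction started with 2 uM Z-FR-AMC; AMC fluorescence increase over 60 s gives rate.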
Cruzain inh Det: cruzain (T. cruzi) inhibition with detergent. purified cruzain, Z-FR-AMC fluorescence, 0.01% Triton. P25779. AID 1478. Potency, µM, inactives show max response, negative = inhibition, actives largely listed as inhibitors. actives 0.43% (n = 200,000);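 note: plate controls were neutral wells for no effect and buffer without enzyme for full effect; nearly all actives have a fitted effect of over 40% in size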
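Z-FR-AMC hydrolysis (2 uM substrate) by cruzain (1.5 nM) monitored kinetically at ex 360/em 450 nm after 15 min room-temperature compound exposure; 0.01% Triton X-100, pH 5.5, 5 mM DTT.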
* hit, by the source's call; ? = inconclusive. Rows were chosen to be rich in hits. Some 2.5% of all compounds tested hit in one or more screens of this group. Calls come from the whole dose curve; as a rule, active = well fitted curve in the direction sought with a large enough effect; inconclusive = small, poorly fitted or top-dose-only effect, or another doubt; inactive = no such curve, though single readings can be large; an effect the other way counts as inactive or inconclusive. Potency is the fitted concentration of half-maximal effect.

SMILES	Cruzain noTriton	Cruzain inh Det
O=C(Nc1nc(-c2ccc(S(=O)(=O)N3CCCC3)cc2)cs1)C1COc2ccccc2O1 (configuration not stated)	10µM*	1.5%
COc1ccc(N(C(=O)c2ccc(C(C)(C)C)cc2)S(=O)(=O)c2ccc(Cl)cc2)cc1	10µM*	-2.8%
COc1ccc(C(=O)c2cn(Cc3cccc(C)c3)c3cc4c(cc3c2=O)OCO4)cc1	-1.5%	-2.3%
Cc1ccc(C(=O)Nc2ncc(Cc3ccccc3)s2)o1	-6.0%	-1.8%
O=C(Nc1ccc(OC(=O)c2ccccc2)c(-c2nc3ccccc3s2)c1)c1ccccc1	7.94µM*	-0.5%
COc1ccc(Cl)cc1C(=O)NNC(=S)NC(=O)c1cc(-c2ccc(Cl)cc2)nc2ccccc12	3.16µM*	0.4%
CCOc1ccc(N2C(=O)CC(Sc3ncccn3)C2=O)cc1 (configuration not stated)	-1.9%	-1.4%
Cc1ccccc1CNC(=O)CCSCc1cnn(-c2ccccc2)c1-n1cccc1	?	-6.8%
Cc1ccc2cc(CN(Cc3ccc4c(c3)OCO4)Cc3nnnn3Cc3ccco3)c(=O)[nH]c2c1	-3.1%	-10.1%
CC(C)C(NS(=O)(=O)c1cccs1)C(=O)NCCN1CCN(c2ccccc2)CC1 (configuration not stated)	25.1µM*	20µM*
COC(=O)c1ccc(OCC2c3cc(OC)c(OC)cc3CCN2C(=O)c2ccccc2F)cc1 (configuration not stated)	?	9.4%
Cc1cccc2c1[nH]c1nc(N/N=C\c3ccco3)nnc12	-10.5%	-1.3%
CCOc1ccc(/C=C/C(=O)Nc2sc3c(c2C(=O)OC)C(C(=O)OC)CC3)cc1 (configuration not stated)	-2.1%	-7.0%
Cc1cc(C)c2nc3s/c(=C/c4ccccc4)c(=O)n3c2c1	-17.7%	2.9%
CCSc1nc(-c2ccc(OC)cc2)cc(-c2ccccc2)c1C#N	-13.6%	-0.6%
CCc1ccc(OCc2nnc(NC(=O)c3cccs3)s2)cc1	12.6µM*	1.9%
COc1ccc(Cl)cc1Nc1nc(-c2sc(NC(=O)c3ccco3)nc2C)cs1	15.8µM*	-1.1%
CSc1nncc(/C(C)=N\Nc2cccc(C)c2)n1	12.6µM*	2.3%
O=C(Cn1c(=O)n(Cc2ccc3c(c2)OCO3)c(=O)c2ccccc21)N1CCCc2ccccc21	31.6µM*	-4.7%
O=C(Nc1nc(-c2ccc3c(c2)OCO3)cs1)C1COc2ccccc2O1 (configuration not stated)	?	-8.3%
CCOc1ccc(CNC(=S)N/N=C/c2cccnc2)cc1	-1.0%	-6.4%
CCC(C)NC(=O)CSc1nc2cc3c(cc2c(=O)n1Cc1ccc(C(=O)NCCc2ccc(OC)c(OC)c2)cc1)OCO3 (configuration not stated)	11.8%	2.2%
COC(=O)c1ccc(NC(=O)CC2C(=O)N(c3cccc(F)c3)C(=O)N2CC(C)C)cc1 (configuration not stated)	-9.1%	-2.7%
Cc1ccc(CCNC(=O)CCn2nc(-c3ccc(C)cc3)ccc2=O)cc1	?	-0.2%
COc1cc(OC)c(C(=O)CCCCN2CCC3(CC2)NC(=O)NC3=O)cc1NS(=O)(=O)c1ccc(C(F)(F)F)cc1	3.8%	-5.3%
SMILES	Cruzain noTriton	Cruzain inh Det
COc1cc2c(cc1NC(=O)c1ccc3c(c1)OCO3)oc1ccccc12	?	-8.6%
CCCOc1ccccc1N/C(=N/c1nc(C)cc(C)n1)NC(=O)Nc1ccc(Cl)cc1	7.94µM*	4.8%
CCn1c2ccccc2c2cc(NC(=O)Cc3ccc(S(=O)(=O)N4CCOCC4)s3)ccc21	15.8µM*	-2.1%
Nc1c(C(=O)NC2CCCC2)sc2nc(-c3cccs3)ccc12	25.1µM*	-3.6%
CCCCn1c(SCc2nc3ccccc3s2)nc2ccccc2c1=O	-3.4%	-4.7%
COc1cccc(NC(=O)Cn2c(=O)n(CCc3ccc(OC)c(OC)c3)c(=O)c3ccccc32)c1	5.1%	-6.4%
CCn1c(=O)cc(OCC(=O)N2CCN(c3cccc(Cl)c3)CC2)c2ccccc21	-1.6%	-3.6%
O=C(Nc1nc(C2C3CC4CC(C3)CC2C4)cs1)c1cc2cc([N+](=O)[O-])ccc2oc1=O (configuration not stated)	25.1µM*	-2.1%
CCC(C)c1ccc(OCC(=O)Nc2cccc(-c3nc4ncccc4o3)c2)cc1 (configuration not stated)	25.8%	-6.8%
COc1ccc(OC)c(-c2csc(NC(=O)C3c4ccccc4Oc4ccccc43)n2)c1	20µM*	0.7%
O=[N+]([O-])c1cccc(C2Nc3cccc4cccc(c34)N2)c1	?	-8.5%
Cc1cc(/C=C2\SC(=S)N(Cc3ccco3)C2=O)c(C)n1-c1ccccc1	10µM*	-3.9%
COC1=C(C(=O)c2ccccc2)C(=O)C2(CC=C(C)C)C[C@H](C(=O)OCC(F)(F)F)C(C)(C)[C@@]1(CC=C(C)C)C2=O (tested in a mixture with another compound)	2.0%	-0.6%
CC1=C(C(=O)Nc2cccnc2)C(c2ccccc2)n2nc(SCc3ccccc3)nc2N1 (configuration not stated)	9.2%	0.7%
Cc1ccc(S(=O)(=O)CCC(=O)OCC(=O)c2c[nH]c3ccccc23)cc1	20µM*	-29.6%
Cc1ccc(N=C2NC(=O)/C(=C\c3cccs3)S2)cc1C	25.1µM*	-4.4%
O=C1N=C(N2CCN(c3ccccc3)CC2)S/C1=C/c1cccs1	-22.8%	-15.9%
Cc1ccc2sc(NNC(=O)c3cc(-c4cccs4)nc4ccccc34)nc2c1C	10µM*	0.3%
CN(C(=O)CSc1nnc(COc2ccccc2)o1)c1ccccc1	-14.8%	5.4%
O=C(CN(Cc1ccccc1)S(=O)(=O)c1ccc2c(c1)OCCO2)Nc1ccc2c(c1)OCCO2	20µM*	-1.2%
Nc1sc2c(c1C(=O)c1ccccc1)CCCC2	-23.9%	-8.2%
COc1cccc(N2CCN(C(=O)CN3CCSc4ccc(S(=O)(=O)N(C)C)cc43)CC2)c1	?	-3.6%
Cc1ccc2cc(C#N)c(SCC(=O)NCc3ccco3)nc2c1	?	-5.7%
COc1ccc(CNC(=O)CN2N=C(c3ccccc3)CCC2=O)c(OC)c1	3.3%	-0.2%
CCc1ccc(/C=N/NC(=O)c2cc(-c3ccccc3OC)nc3ccccc23)s1	-27.3%	-7.8%
SMILES	Cruzain noTriton	Cruzain inh Det
CC1Cc2ccccc2N1C(=O)CSc1nnc(NC(=O)Cc2cccs2)s1 (configuration not stated)	25.1µM*	15.8µM*
CCOc1ccc(C(=O)c2cn(CC(=O)Nc3ccc(F)c(F)c3)c3cc4c(cc3c2=O)OCCO4)cc1	8.2%	-6.2%
CC(NC(=O)c1ccccc1)C(=O)OCC(=O)N1c2ccccc2Sc2ccccc21 (configuration not stated)	-5.2%	?
COc1ccccc1[C@@H]1C(c2cccc(Cl)c2)=NN(c2ccccc2)[C@H]1C(=O)N1CCOC1=O	25.1µM*	0.7%
N#C/C(=C\Nc1ccccn1)C(=O)C1CC1	9.0%	-2.1%
COc1ccc(/C=C2\SC(=O)N=C2N)cc1	31.6µM*	0.3%
Cc1sc(N/N=C/C=C/c2ccccc2)nc1-c1ccccc1	7.94µM*	-0.4%
CCc1nnc(NC(=O)CSc2nc3c([nH]c4ccccc43)c(=O)n2-c2ccc(OC)cc2)s1	19.6%	-3.9%
CSCCC(NC=O)C(=O)NC(CC(C)C)C(=O)NC(Cc1ccccc1)C(=O)O (configuration not stated)	4.9%	5.0%
O=C(Cn1c(=O)n(Cc2nc(-c3ccccc3)no2)c(=O)c2cc3c(cc21)OCO3)Nc1ccc(Cl)cc1	10µM*	-3.9%
COc1cccc(C(=O)NC(=NCCc2c[nH]c3ccc(OC)cc23)Nc2nc(C)cc(C)n2)c1	-22.7%	-1.5%
c1ccc(C2=Nn3c(nnc3-c3cc(-c4ccccc4)n[nH]3)SC2)cc1	-6.5%	-6.9%
Cc1cc(C)c2c(c1)/C(=N/NC(=S)Nc1ccc(F)cc1)CCC2	15.8µM*	-8.5%
CC(C)Oc1ccc(CNC(=O)c2ccccc2NC(=O)c2nsc3ccccc23)cc1	1.1%	0.0%
CCOc1ccc(C(=O)Nc2cccc(NC(=O)c3ccc(C(C)(C)C)cc3)c2)cc1Br	7.94µM*	1.1%
CC1(C)C2([N+](=O)[O-])CN3CC1([N+](=O)[O-])CN(C2)C3c1ccccc1 (configuration not stated)	20µM*	3.9%

From PubChem BioAssay
